In PubChem BioAssay (EPA / NIEHS) one finds AC50 and outcome data, which are given here for 32 molecules.

Records with an inconclusive call do not appear. Active and inactive are the calls of the source. How the source made its calls, unless noted: active means hit-call score of the fitted dose curve at least 0.9, where 1 is the maximum; inconclusive means response in the unintended direction; inactive means score below 0.9.

Test [1] has as its target Estrogen receptor (Homo sapiens) (UniProt P03372). As to the kind of experiment: CCTE_Deisenroth_AIME_96WELL_LUC_Inactive: CCTE's 96-well Estrogen Receptor Transactivation Assay without AIME metabolic competence (ERTA luciferase; metabolism negative), Deisenroth Lab (AID 2284025). In short, it runs like this: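 Metabolism-negative arm: chemicals (0.002–200 uM, 10 points) incubated 2 h with alginate-water microspheres, then medium moved onto VM7Luc4E2 cells for 24 h luciferase read-out. Positive direction vs 17beta-estradiol; n≥4 experiments.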

Test [2] in a line: CCTE_Deisenroth_AIME_96WELL_CTox_Active: Cytotoxicity Assessment (CTOX) in CCTE's 96-well Estrogen Receptor Transactivation Assay with AIME metabolic competence (metabolism positive), Deisenroth Lab (AID 2284028). On the procedure: CCTE_Deisenroth_AIME_96WELL (AIME metabolism assay) is a cell-based, single-readout assay that uses VM7Luc4E2, a human mammary gland/breast cell line, with measurements taken at 24 hour after chemical dosing in a 96-well plate.CCTE_Deisenroth_AIME_96WELL_CTox_Active is one of four assay components measured or calculated from the CCTE_Deisenroth_AIME_96WELL assay. It is designed to make measurements of a protease substrate, a type of viability indicator, as detected with substrate cleavage to a fluorescent probe in living cells.CCTE_Deisenroth_AIME_96WELL_CTox_Active is a component of the CCTE_Deisenroth_AIME_96WELL assay that measures the effect of retroftting the VM7Luc ERTA assay with the Alginate Immobolization of Metabolic Enzymes (AIME) metabolism method. AIME is optimized to impart phase I hepatic metabolism using phenobarbital/beta-naphthoflavone induced hepatic S9 from male Sprague Dawley rats. Parent chemicals are incubated for 2 hours in the AIME assay prior to transfer to the VM7Luc ERTA assay plate. […] This endpoint evaluates cytotoxicity in metabolism positive mode. Using a type of flourescent probe in VM7Luc cells, loss-of-signal activity can be used to understand loss of viability. This assay endpoint, CCTE_Deisenroth_AIME_96WELL_CTox_Active, was analyzed with bidirectional fitting in the ERTA assay. […]

Test [3] can be described thus: CCTE_Deisenroth_AIME_96WELL_CTox_Inactive: Cytotoxicity Assessment (CTOX) in CCTE's 96-well Estrogen Receptor Transactivation Assay without AIME metabolic competence (metabolism negative), Deisenroth Lab (AID 2284029). A digest of the protocol:
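Metabolism-negative mode: alginate-water lids without rat S9, 2 h pre-incubation of 10-point series (0.002 - 200 uM). Conditioned medium on VM7Luc4E2 cells 24 h; loss of fluorescent live-cell protease signal marks cytotoxicity.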

The target of test [4] is Estrogen receptor (Homo sapiens) (UniProt P03372). As to the kind of experiment: CCTE_Deisenroth_AIME_384WELL_LUC_Active: CCTE's 384-well Estrogen Receptor Transactivation Assay with AIME metabolic competence (ERTA luciferase; metabolism positive), Deisenroth Lab (AID 2284030). In short, it runs like this: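 Readout: bioluminescent luciferase induction in VM7Luc4E2 cells 24 hour after receiving medium from a 2 h rat hepatic S9 (induced, alginate microsphere) metabolism step. Concentrations 0.002 - 200 uM; activity scaled to 17beta-estradiol positive control.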
Sequence of Estrogen receptor (Homo sapiens) (P03372 whole entry, looked up): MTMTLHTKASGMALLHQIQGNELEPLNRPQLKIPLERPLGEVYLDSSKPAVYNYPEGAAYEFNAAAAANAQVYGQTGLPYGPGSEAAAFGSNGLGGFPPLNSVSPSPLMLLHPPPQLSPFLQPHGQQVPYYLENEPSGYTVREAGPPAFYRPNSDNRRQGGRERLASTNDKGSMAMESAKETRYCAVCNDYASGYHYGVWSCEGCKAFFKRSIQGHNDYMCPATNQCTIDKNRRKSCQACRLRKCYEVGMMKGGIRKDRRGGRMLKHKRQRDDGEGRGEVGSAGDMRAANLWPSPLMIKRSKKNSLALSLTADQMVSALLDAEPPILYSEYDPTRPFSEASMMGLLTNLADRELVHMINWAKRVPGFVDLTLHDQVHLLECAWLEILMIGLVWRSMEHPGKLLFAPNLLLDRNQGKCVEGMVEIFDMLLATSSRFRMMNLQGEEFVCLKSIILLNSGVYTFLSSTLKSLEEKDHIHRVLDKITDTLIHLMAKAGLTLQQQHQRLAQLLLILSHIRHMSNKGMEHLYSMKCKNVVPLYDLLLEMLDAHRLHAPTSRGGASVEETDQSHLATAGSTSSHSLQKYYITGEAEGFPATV

The nature of test [5]: CCTE_Deisenroth_AIME_384WELL_CTox_Active: Cytotoxicity Assessment (CTOX) in CCTE's 384-well Estrogen Receptor Transactivation Assay with AIME metabolic competence (metabolism positive), Deisenroth Lab (AID 2284037).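 Further: chemicals first conditioned 2 h by alginate-bound induced rat liver S9 before cells; activity means signal loss indicating cell death.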 A digest of the protocol:
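Chemicals pre-incubated 2 hours with alginate-immobilised phenobarbital/beta-naphthoflavone-induced male Sprague Dawley rat liver S9, then conditioned medium applied 24 hour to VM7Luc4E2 cells. Viability by fluorogenic protease substrate; 10-point series 0.002 - 200 uM.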

Test [6] has as its target Estrogen receptor (Homo sapiens) (UniProt P03372). The test is described as follows: CCTE_Deisenroth_AIME_384WELL_LUC_Inactive: CCTE's 384-well Estrogen Receptor Transactivation Assay without AIME metabolic competence (ERTA luciferase; metabolism negative), Deisenroth Lab (AID 2284038).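 Further: VM7Luc4E2 breast cells given medium preincubated 2 h with S9-free microspheres; hits raise estrogen receptor luciferase signal so potencies reflect agonists.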 In short, it runs like this: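 VM7Luc4E2 ER transactivation, luciferase bioluminescence after 24 h, using medium pre-incubated 2 h with S9-free alginate microspheres. Concentrations 0.002–200 uM; gain of signal fitted relative to 17beta-estradiol.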

A short description of test [7]: CCTE_Shafer_MEA_dev_firing_rate_mean: CCTE's Neural Network Formation Assay for Mean Firing Rate, Shafer Lab (AID 2284031; active means hit-call score of the fitted dose curve at least 0.9, where 1 is the maximum; inactive means score below 0.9). In short, it runs like this: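 Steps: seed rat cortical cells (1.5 x 10^5/well) with laminin on PEI-coated MEA; dose day 0; record DIV 5/7/9/12, full media and compound exchange after DIV 5 and 9 recordings; compute well-mean firing rate AUC.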

As for `CC1(C)C(C=C(Cl)Cl)C1C(=O)OC(C#N)c1cccc(Oc2ccccc2)c1` (stereo unspecified), in test [1], the AC50 was 57 µM (active). Also, the molecule was classed as inactive in test [2] and in test [3].
As to `CCC(C)n1c(=O)[nH]c(C)c(Br)c1=O` (stereo unspecified), the molecule was called inactive in test [4], in test [5] and in test [6].
On to `Nc1cnn(-c2ccccc2)c(=O)c1Cl`, for which the call in test [4] and in test [6] was inactive.
In the case of `CC(C)Oc1cccc(NC(=O)c2ccccc2C(F)(F)F)c1`, in test [5], the molecule was called inactive.
For the molecule `CS(=O)(=O)c1ccc(C(=O)C2C(=O)CCCC2=O)c([N+](=O)[O-])c1`, in test [7], the outcome was inactive.
In the case of `O=c1n(Cl)c(=O)n(Cl)c(=O)n1Cl`, the molecule was called inactive in test [4] and in test [6].
As for `COCC(C)N(C(=O)CCl)c1c(C)csc1C` (stereo unspecified), the call in test [4], in test [5] and in test [6] was inactive.
With `O=C1C2CC=CCC2C(=O)N1SC(Cl)(Cl)Cl` (stereo unspecified), the call in test [7] was inactive.
In the case of `Nc1c(Cl)c(Cl)nc(C(=O)O)c1Cl`, the results for the AC50 in test [4] and in test [6] were 41.7 µM (active) and 14.3 µM (active), respectively. Further, the result in test [5] was inactive.
As to `CCN(CC)c1nc(C)cc(OP(=S)(OC)OC)n1`, the outcome in test [7] was inactive.
`CN=C=S`: the call in test [4], in test [5] and in test [6] was inactive.
On to `CCSC(=O)N1CCCCCC1`, for which the result in test [4], in test [7], in test [5] and in test [6] was inactive.
Consider `CCCCC(C#N)(Cn1cncn1)c1ccc(Cl)cc1` (stereo unspecified), for which the outcome in test [5] was inactive.
On to `COc1ccc(-c2ccccc2)cc1NNC(=O)OC(C)C`, for which the AC50 in test [5] was 79.5 µM (active). For the same molecule, the molecule was classed as inactive in test [6].
Take `Clc1cccc(C(Cl)(Cl)Cl)n1`: the molecule was classed as inactive in test [4] and in test [6].
As for `CC1(C)CON(Cc2ccccc2Cl)C1=O`, the call in test [4] was inactive. In test [6], the AC50 is 73.1 µM (active).
Take `CCOc1nc(C(Cl)(Cl)Cl)ns1`: the outcome in test [4] and in test [6] was inactive.
As to `COC(=O)NC(=S)Nc1ccccc1NC(=S)NC(=O)OC`, the result in test [4], in test [5] and in test [6] was inactive.
On to `COC(=O)NS(=O)(=O)c1ccc(N)cc1`, for which the molecule was classed as inactive in test [4] and in test [6].
Regarding `CC(C)(C)C(=O)C(Oc1ccc(Cl)cc1)n1cncn1` (stereo unspecified), the result in test [7] was inactive.
`CS(=O)(=O)c1cc(C(F)(F)F)ccc1C(=O)c1cnoc1C1CC1`: the molecule was called inactive in test [4], in test [7], in test [5] and in test [6].
On to `CNC(=O)N(C)c1nnc(C(C)(C)C)s1`, for which the result in test [4] and in test [6] was inactive.
On to `COc1cc(OC)nc(NC(=O)NS(=O)(=O)c2ncccc2OCC(F)(F)F)n1`, for which the call in test [4], in test [5] and in test [6] was inactive.
As to `Cc1cc(C)nc(Nc2ccccc2)n1`, the AC50 in test [4] is 93.3 µM (active). In test [6], the molecule was called inactive.
Consider `COP(=O)(OC)O/C(C)=C/C(=O)N(C)C`, for which, in test [7], the outcome was inactive.
As for `CCCCOCN(C(=O)CCl)c1c(CC)cccc1CC`, the molecule was classed as inactive in test [5].
In the case of `N#Cc1c(Cl)cccc1Cl`, the call in test [4], in test [5] and in test [6] was inactive.
With `CCNC(=O)NC(=O)C(C#N)=NOC`, in test [7], the result was inactive.
Regarding `COCc1cnc(C2=NC(C)(C(C)C)C(=O)N2)c(C(=O)O)c1` (stereo unspecified), the outcome in test [4], in test [5] and in test [6] was inactive.
Turning to `CCOP(=S)(OCC)Oc1nc(Cl)n(C(C)C)n1`, the call in test [4], in test [5] and in test [6] was inactive.
As to `CC(C)Nc1nc(Cl)nc(NC(C)C)n1`, the result in test [4] and in test [6] was inactive.
With `COP(=S)(OC)Oc1ccc([N+](=O)[O-])c(C)c1`, the molecule was called inactive in test [4], in test [7], in test [5] and in test [6].

In general, AC50 refers to the concentration giving half of the maximal activity seen.
